# MPTP block – inhibitors of mitochondrial permeability transition pore; isolated mouse mitochondria, Ca2+ swelling absorbance, 30 min; inhibition, % at 10 µM; 360,000 compounds, 1.4% hits;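 active means inhibition of 50% or more, scaled per plate between neutral and stimulator controls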;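 further: 0% = DMSO wells given calcium and 100% = 1 mM EGTA wells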
# proKLK7 act – activators of human kallikrein-7 zymogen. P49862. 370,000 compounds, 0.9% hits. purified proKLK7, EDANS-DABCYL substrate fluorescence; 100% is mature enzyme control, 0% vehicle. AID 652039. activation, % at 7 µM;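 active means activation above the mean of all tested compounds plus 3 SD, computed per campaign excluding outliers beyond control limits, cut at about 13% in these data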
# ADAM17 inh – inhibitors of human ADAM17; P78536; recombinant ADAM17, EDANS/DABCYL FRET peptide cleavage; inhibition, % at 6.95 µM; 370,000 compounds, 0.83% hits;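 active means inhibition above the mean of compounds lying between control limits plus 3 SD, set per campaign, cut at about 8.5% in these data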;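 further: 0% = DMSO-only wells as the low control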
# rCAG binder – r(CAG) repeat RNA binding; inhibition, % at 3 µM; TO-PRO-1 dye displacement fluorescence; 370,000 compounds, 1.3% hits;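 active means inhibition above the plate cutoff, the mean of all test compounds on that plate plus 3 SD, cut at about 35% in these data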;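 further: 0% = DMSO alone and 100% = 100 µM mitoxantrone as full dye displacement; higher means more dye released from RNA so lower well fluorescence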
# DSG3 Ab inh – inhibitors of pemphigus antibody binding to human desmoglein-3; P32926; DSG3-coupled beads, scFv-anti-DSG3-GFP binding, flow cytometry; stronger effect = lower value; binding (percent of control), % at 10 µM; 310,000 compounds, 0.48% hits;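 active means binding more than 3 SD below its plate's average and above zero; inconclusive means below that plate limit but binding exactly zero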
# ADAM10 inh – inhibits human ADAM10 | recombinant ADAM10, EDANS/DABCYL FRET peptide cleavage, 3 h | inhibition, % at 7 µM | 370,000 compounds, 0.62% hits | AID 720582;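 active means inhibition above a per-campaign cutoff equal to the mean of compounds falling between control-based bounds plus 3 SD, cut at about 20% in these data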;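 further: 0% = DMSO wells while the 100% control is not disclosed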
# proKLK7 act conf – confirmation of human kallikrein-7 zymogen activators; shares compounds with proKLK7 act; purified proKLK7, EDANS-DABCYL substrate fluorescence; scaled: vehicle 0, mature enzyme 100; activation, % at 7 µM; 3,200 compounds, 68% hits; AID 686949;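 active means activation, as change over the incubation, above the mean of all tested compounds plus 3 SD, cut at about 13% in these data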
# EDANS interfere – optically interferes with EDANS-DABCYL signal, flagging KLK7 hits. shares compounds with proKLK7 act. EDANS-DABCYL substrate fluorescence interference, no enzyme, 4 h; solvent 0%, active enzyme control 100%. activation, % at 7 µM. 3,200 compounds, 80% hits. AID 686952;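 active means activation above the all-compound mean plus 3 SD, ignoring values outside control-based bounds, cut at about 4.8% in these data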;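 further: value is the 4 h activation minus the activation read at time zero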
# EDANS interf – EDANS fluorescence interference in dose response, no enzyme; shares compounds with proKLK7 act; EDANS-DABCYL peptide fluorescence interference; EC50, µM; 250 compounds, 20% hits;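 active means compounds that raise the fluorescence signal in this interference counterscreen, with EC50 at or below 10 µM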;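 further: intact quenched peptide substrate alone read at 355 nm excitation and 520 nm emission; signal is fluorescence gain from T0 to T4 after four hours at room temperature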
# An asterisk follows results filed as active; i = inactive; ? = inconclusive; · = no result given. An excerpt weighted towards active compounds, which were near 4.7% of everything screened.
SMILES,MPTP block,proKLK7 act,ADAM17 inh,rCAG binder,DSG3 Ab inh,ADAM10 inh,proKLK7 act conf,EDANS interfere,others
CCN(CC)Cc1c(O)ccc2c(-c3ccccc3)cc(=O)oc12,-1,22*,-53,0,·,-267,23*,29*,
Cc1cccn2c(=O)c3cc(C(=O)NC4CCCC4)c(=N)n(CC4CCCO4)c3nc12 (centres undefined),0,81*,i,8,103,i,-30,-34,
Cn1c(SCC(=O)Nc2ccc(NC(=O)c3cccs3)cc2)nnc1-c1ccncc1,-1,51*,-3,2,103,6,1,0,
Cc1c(OCC(=O)N[C@@H](Cc2ccccc2)C(=O)O)ccc2c1oc(=O)c1ccccc12,0,-7,-185,28,101,i,·,·,
Cc1ccc2c(COC(=O)CC3Sc4ccccc4NC3=O)cc(=O)oc2c1C (centres undefined),4,-1,-4,5,95,-11,·,·,
CCOc1cc(NS(=O)(=O)c2ccc(OC)cc2)c(OCC)cc1NC(=O)c1ccco1,2,0,-3,3,104,0,·,·,
Cc1cc(=O)oc2c3c(cc(OCC(=O)NCc4ccncc4)c12)OC(C)(C)CC3,2,23*,i,-6,99,i,37*,0,EDANS interf=>70
COc1ccc(-c2cc(C(=O)OCC(=O)NC(C)C)c3ccccc3n2)cc1,0,21*,-44,-2,107,-112,33*,40*,
CCOC(=O)c1cc(N2CCCCC2)nc2ccccc12,1,17*,-54,3,128,-214,3,4.9*,
Cc1cc2c([nH]c3ccccc32)c(C)n1,0,33*,-377,-2,108,i,28*,25*,
COc1cccc2cccc(/C=N/n3cnnc3)c12,0,15*,-33,4,82,-98,15*,10*,EDANS interf=>70
C#Cc1ccc(CN2CCN(CCCc3ccccc3)C(CCO)C2)cc1 (centres undefined),1,0,-4,-8,104,-12,·,·,
O=C(Nc1ccc(O)cc1)c1ccc2c(c1)C(=O)N(Cc1ccco1)C2=O,0,0,1,14,86,8,·,·,
CC1C(=O)N(Cc2cn(Cc3ccco3)nn2)CCS(=O)(=O)N1Cc1ccc(-c2ccc(F)cc2Cl)cc1 (centres undefined),-1,0,5,13,·,6,·,·,
C[C@@H]1ON(C)[C@H]2C[C@H]3c4[nH]c5cccc(-c6cccc(F)c6)c5c4CCN3C(=O)[C@@H]12,·,-17,-132,8,·,-464,·,·,
C#CCNC(=O)c1cc2cccnc2nc1N,·,18*,i,2,·,i,46*,45*,
C[C@@H]1CN([C@H](C)CO)C(=O)CCCn2nncc2CO[C@H]1CN(C)Cc1cccc(C(=O)O)c1,-1,0,3,2,102,4,·,·,
CN(C)CCNS(=O)(=O)c1ccc2c3c(cccc13)C(=O)N2,-1,155*,-422,-1,131,i,68*,57*,EDANS interf=2.1*
O=C1C=C(OCCCl)CC(c2cccc(Cl)c2)O1 (centres undefined),1,1,1,1,·,-1,·,·,
COC(=O)c1cc2c(c3c4cc(OC)ccc4n(C(=O)c4ccccc4)c13)C(=O)N(C1CCCCC1)C2,·,-1,-15,15,·,-41,·,·,
CNc1cnc(-c2ccc(C(=O)N3CCOCC3)cc2)cn1,1,20*,i,2,·,i,20*,22*,
COc1ccc(-c2cn3nc(C)c(C)nc3n2)cc1OC,-1,-1,0,9,100,-18,·,·,
Cc1cc(C(=O)CSc2ncnc3ccccc23)c(C)n1C1CC1,3,1,-4,6,92,-15,·,·,
CCc1cc(=O)oc2c3c(cc(OCC(=O)NCc4cccnc4)c12)OC(C)(C)CC3,-1,18*,i,-5,104,i,-70,-19,
O=C(Nc1ccc(F)cc1)OCc1cn(Cc2ccc(F)cc2)nn1,·,1,8,0,·,11,·,·,
SMILES,MPTP block,proKLK7 act,ADAM17 inh,rCAG binder,DSG3 Ab inh,ADAM10 inh,proKLK7 act conf,EDANS interfere,others
Nc1[nH]c(C(=O)c2ccccc2)c(-c2ccc(Cl)cc2)c1C(=O)c1c[nH]c2ccccc12,·,0,-4,11,·,-12,·,·,
COc1ccc(NC(=O)COC(=O)c2ccc(S(=O)(=O)N3CC(C)CC(C)C3)cc2)cc1OC (centres undefined),0,1,-1,2,102,-19,·,·,
COc1ccc(-c2cc(C(=O)N/N=C(\C)c3cccnc3)c3ccccc3n2)cc1,0,37*,-121,6,106,-332,-78,-71,
O=C(CCC(=O)N1CCN(Cc2ccccc2)CC1)Nc1nnc(C2CCCCC2)s1,-2,0,-1,-3,100,4,·,·,
CCCc1cc(=O)oc2c(CN3CCCC3)c(O)c(Cl)cc12,0,70*,i,2,97,i,64*,77*,
CN[C@H]1C[C@H]2c3[nH]c4cccc(-c5ccccc5)c4c3CCN2C[C@H]1[C@H](C)O,·,-3,-19,11,·,-71,·,·,
Cc1ccc(-n2c(SCC(=O)Nc3ccccc3-c3ccccc3)nnc2-c2ccccn2)cc1,·,0,3,3,·,-1,·,·,
Cc1cccc(Cl)c1NC(=O)N(C)c1ccccc1,·,0,-4,2,·,-17,·,·,
CCN(C(=O)c1cc2c(=O)n3ccccc3nc2n1CCCOC)C1CCCCC1,0,55*,i,-8,99,i,76*,78*,
CCNC(=S)Nc1ccc2c(c1)c(=O)n(C)n2Cc1cccc(C(F)(F)F)c1,-1,20*,i,0,·,i,-7,-6,
O=c1c2ccccc2sn1-c1ccc(S(=O)(=O)N2CCCCC2)cc1,-3,-1,0,4,89,3,·,·,
CC1(Cc2cccc(F)c2)C(=O)Nc2ccc(S(=O)(=O)NC3CCCCC3)cc21 (centres undefined),1,0,3,2,·,7,·,·,
CCCNC(=O)/C(C#N)=C1\N=C(NC(=O)c2ccco2)c2ccccc21,-1,0,-9,0,103,-20,·,·,
C=CCn1c(SCc2ccc(C#N)cc2)nnc1-c1ccco1,·,0,1,2,·,0,·,·,
O=C(Nc1ccc2c(c1)C(=O)NC2=O)c1ccc(S(=O)(=O)N2CCCC2)cc1,-2,86*,-11,9,97,-66,90*,40*,EDANS interf=8.5*
CCC(C)C(NS(=O)(=O)c1ccc(C)cc1)C(=O)Oc1ccc2c3c(c(=O)oc2c1)CCC3 (centres undefined),2,21*,-173,5,98,-482,43*,37*,EDANS interf=>70
